Data as given in PubChem BioAssay AID1768 (National Center for Advancing Translational Sciences (NCATS), 2009).
The campaign covered roughly 270,000 compounds. About 620 (0.23%) were called active. Another 12% or so got no clear call; they are omitted. Calls follow the shape of the dose curve; as a rule, active = well fitted inhibition curve with a large enough effect in the polarisation, with a control signal flat (not every such curve was filed as active); inconclusive = small, poorly fitted or top-dose-only effect, or effect the other way, or a change in a side signal; inactive = no such curve, though single readings can be large or run the other way; the % refers to the polarisation. Shown is part of a subset that was picked to be rich in actives.

Molecular target: Menin (Homo sapiens) (UniProt O00255)
Sequence (O00255 whole entry, looked up): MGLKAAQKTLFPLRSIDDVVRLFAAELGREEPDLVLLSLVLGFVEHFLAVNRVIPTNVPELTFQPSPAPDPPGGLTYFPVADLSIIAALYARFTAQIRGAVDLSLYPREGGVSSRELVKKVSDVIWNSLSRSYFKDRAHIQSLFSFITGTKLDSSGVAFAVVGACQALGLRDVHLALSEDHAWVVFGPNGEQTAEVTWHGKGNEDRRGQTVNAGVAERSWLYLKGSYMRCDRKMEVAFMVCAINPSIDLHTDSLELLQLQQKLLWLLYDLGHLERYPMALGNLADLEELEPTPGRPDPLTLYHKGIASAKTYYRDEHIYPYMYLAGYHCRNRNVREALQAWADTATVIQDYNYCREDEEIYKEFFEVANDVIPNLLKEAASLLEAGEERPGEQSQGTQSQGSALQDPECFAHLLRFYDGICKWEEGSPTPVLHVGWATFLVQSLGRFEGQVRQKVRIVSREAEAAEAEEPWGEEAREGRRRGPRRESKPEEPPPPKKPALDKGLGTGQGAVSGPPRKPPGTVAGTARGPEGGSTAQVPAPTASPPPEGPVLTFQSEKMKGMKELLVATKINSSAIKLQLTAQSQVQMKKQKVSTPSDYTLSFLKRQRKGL
Test: qHTS Assay for Inhibitors Targeting the Menin-MLL Interaction in MLL Related Leukemias: Competition With Texas Red Labeled MLL-derived Mutant Peptide; as to FP activity change, negative = inhibition: % of control where 0% means no effect
Details: fluorescence polarization; series mostly up to 61.6 µM; FP activity change, negative = inhibition: at the top concentration
Excerpt: qHTS Assay for Inhibitors Targeting the Menin-MLL Interaction in MLL Related Leukemias NIH Chemical Genomics Center [NCGC] NIH Molecular Libraries Probe Centers Network [MLPCN] MLPCN Grant: MH084875-01A1 Assay Submitter (PI): Jolanta Grembecka, Tomasz Cierpicki, University of Virginia Translocations of the MLL (Mixed Lineage Leukemia) gene are frequently found in human leukemias affecting both children and adults. Fusion of MLL to one of more than 60 genes results in generation of oncogenic proteins upregulating Hox genes, which are vital to blood cell development. Patients harboring fusion of the MLL gene suffer from aggressive leukemias and respond poorly to available therapies. All of the oncogenic fusion proteins have a preserved N-terminal fragment of MLL that has been identified to interact with menin. It has been recently discovered that association with menin is critical to the leukemogenic activity of the MLL fusion oncoproteins. Selective targeting of the menin-MLL interaction could provide an attractive therapeutic approach to develop novel drugs for MLL-related leukemias. Small molecules blocking the menin-MLL interaction should reverse the oncogenic potential of MLL fusion proteins. We have developed and optimized a fluorescence polarization-based assay for the identification of Menin-MLL inhibitors. The assay was run employing two different MLL-derived peptides. The present assay uses a 12 amino acid peptide labeled with fluorescein at its N-terminus. This peptide consists of the menin high affinity binding motif from MLL and is potently bound by menin. Another peptide with a mutated sequence, labeled with Texas Red, was used in parallel as a less stringent screen for inhibitors.
The Menin protein, the MLL-wild type (w.t.) derived peptide (N-terminal 12 amino acids), the MLL-derived peptide labeled with Texas Red and the MLL-w.t. peptide labeled with Fluorescein were kindly supplied by laboratory of Dr. Jolanta Grembecka, University of Virginia. All protein and peptide solutions were stored in single use aliquots at -80C. The Eu3+ Cyrptate-conjugated mouse monoclonal antibody anti-6 Histidine (Eu3+-AB) and the Streptavidin-XL665 conjugate (XL665) were purchased from Cisbio International (Bedford, MA). All antibody and XL665 conjugate solution stocks were stored in single use aliquots at -20C. The Buffer components for all assays were purchased from Sigma-Aldrich (St. Louis, MO) and Invitrogen (Carlsbad, CA). FP Assay Reagents: 1. FP reaction buffer: 50 mM Tris-HCl pH 7.5, 50 mM NaCl, 1mM DTT. Before use, 0.05% BSA is added. 2. Menin protein, MLL-w.t. labeled with fluorescein, MLL-mutant peptide labeled with texas red. Stored in singe use aliquots at -80C. 3. MLL-w.t. unlabeled peptide as positive control: 10 uM final in FP buffer. FP Assay Procedure: 1. Prepare Menin at 200 nM, MLL-w.t.-fluorescein at 25 nM, and MLL-mutant-texas red at 50 nM mixture in FP buffer. 2. Prepare Menin at 200 nM, MLL-w.t.-fluorescein at 25 nM, MLL-mutant-texas red at 50 nM, and 10 uM MLL-w.t. unlabeled mixture in FP buffer. 3. Prepare MLL-w.t.-fluorescein at 25 nM and MLL-mutant-texas red at 50 nM mixture in FP buffer. 3. Dispense 4 ul per well of reagent in step 1 in columns 2, 4 - 48 in a black 1536 well plate, dispense 4 ul per well of reagents from steps 2 and 3 in columns 1 and 3 respectively. Incubate plate at ambient for 15 minutes. 4. Transfer 23 nl per well of compound to plate and incubate at ambient for 1 hr. 5. Read fluorescence polarization for each label using the PerkinElmer Envision. Envision protocol for fluorescein: FITC FP Dual Enh Mirror, Excitation filter 480, Emission filter (1) P-pol 535, Emission filter (2) S-pol 535 Envision protocol for texas red: FP Dual Enh Mirror, Excitation filter 555, Emission filter (1) P-pol 632, Emission filter (2) S-pol 632
Potency is read from the fitted curve at half-maximal effect.

FP activity change, negative = inhibition, inactive:
CCc1ccc(N(C(=O)c2csnn2)C(C(=O)NC2CCCCC2)c2cccnc2)cc1 (stereo not given) -8.39%
CC1CCCN(CC(=O)Nc2cc(Cl)ccc2Oc2ccccc2)C1 (stereo not given) -19.8%
O=C(NCCc1c[nH]c2ccccc12)C1CCN(Cc2ccc(Br)cc2)CC1 -2.52%
COC(=O)c1ccccc1NC(=O)C1CCN(C(=O)N2CCOc3ccccc32)CC1 -28.1%
CCCOc1ccc(N/C=C/C(=O)C(C)(C)C)cc1 1.33%
Cc1ccc(C)c(N2CCN(C(=O)CCCn3c(=O)c4cccn4c4cccnc43)CC2)c1 -4.52%
CCOCCCNc1nc(-c2ccccc2)nc2ccccc12 19.4%
Cc1ccc(C(=O)Oc2coc(CSc3nnc(NC(=O)c4cccs4)s3)cc2=O)cc1C -14.4%
CCOC(=O)c1c(-c2ccc(-c3ccccc3)cc2)csc1NC(=O)CCC(=O)O 20.7%
COc1ccc(CN2CCC(=O)c3ccccc3S2(=O)=O)cc1 4.64%
CCN(CC)c1ccc(C(=O)Nn2c(C)nc3ccccc3c2=O)cc1 -13.2%
COc1ccc(CCNC(=O)c2cnc(Cl)c(Cl)c2)cc1 13.2%
O=C(O)Cc1ccc(NC(=O)c2cccs2)cc1 34.4%
COc1ccc2[nH]c(C(=O)N/N=C/c3cc(OC)c(OC)c(OC)c3)cc2c1 5.44%
COc1ccccc1NC(=O)c1cc(N2C(=O)C3C4CCC(C4)C3C2=O)ccc1Cl (stereo not given) 19.8%
COc1ccc(C2/C=C\CN(C(=O)c3ccc(C)cc3)C(Cc3ccccc3)C(=O)N2Cc2ccc(F)cc2)cc1 (stereo not given) 30.8%
COc1cc(OC)c2c(C)cc(=O)oc2c1C(CCN1CCCCC1)c1ccc(N(C)C)cc1 (stereo not given) -13.6%
Cc1ccc(-n2ncc(C(=O)NC3CC3)c2C2CCN(C(=O)OC(C)(C)C)CC2)c(C)c1 0.388%
COC(=O)C(CC(C)C)NS(=O)(=O)c1cc(Br)ccc1Br (stereo not given) -7.91%
FC(F)(F)c1nnc2c3ccccc3c(Cl)nn12 -2.32%
CCOC(=O)C(Cc1ccc(N)cc1)N1C(=O)c2ccccc2C1=O (stereo not given) -0.825%
CCNC(=O)c1cnn(-c2ccccc2)c1-c1ccccc1 -5.6%
CC(CC(=O)N1CCN(c2ccccc2)CC1)S(=O)(=O)c1ccc2c(c1)NC(=O)CS2 (stereo not given) 2.06%
COc1ccc(NC(=O)NCCN2CCN(c3ccc(C)cc3)CC2)c(Cl)c1 0.531%
CCOC(=O)c1ccc(NC(=O)c2ccc(NC(=O)C3CCCO3)cc2)cc1 (stereo not given) 28.3%
CCOC(=O)c1csc(CCNC(=O)c2oc3c(Cl)cc(C)cc3c2C)n1 -13.1%
CC(=O)N1c2ccc(S(=O)(=O)N3CCCC(C(=O)Nc4ccc(C)cc4C)C3)cc2CC1C (stereo not given) -5.14%
CNc1nc2c(C)cccn2c(=O)c1C=Nc1ccc(OC)cc1 -16.5%
Cc1nnc(NC(=O)C(c2ccccc2)c2ccccc2)s1 -23.4%
CCC(CC)COC(=O)C1=C(C)NC(=O)NC1c1ccc([N+](=O)[O-])cc1 (stereo not given) -1.42%
Cc1cccc(NC(=S)NCCc2ccc(Cl)cc2)c1C 4.12%
O=C1CCN(Cc2ccccc2)CCN1[C@H](CSc1ccccc1)c1ccccc1 -15.5%
COc1ccc(-n2nc(C(=O)NCC(=O)N3CCN(c4ccccc4OC)CC3)c3ccccc3c2=O)c(OC)c1 4.26%
Cc1cccc(OCC(=O)Nc2ccc(NC(=O)c3ccco3)c(C)c2)c1 -22.6%
C=CCn1c(SCC(=O)NC)nnc1C12CC3CC(CC(C3)C1)C2 -14.9%
COc1ccc(NC(=O)c2sc3nc(C)nc(N4CCN(c5ccccn5)CC4)c3c2C)c(OC)c1 -4.1%
COc1ccc(C2CC(O)(c3ccccc3)Oc3cc(C)cc(C)c32)cc1 (stereo not given) 25%
CCCN1CCC(=O)N(C(CSc2ccc(C)cc2)Cc2ccccc2)CC1 (stereo not given) -25.5%
Cc1ccc(SCC(CC(C)C)N2CCN(CCc3ccccc3)CCC2=O)cc1 (stereo not given) -8.63%
COc1cccc(/C=C2\Sc3ccc(C(=O)NCC4CCCO4)cc3N(C)C2=O)c1 (stereo not given) 36.8%
COc1cccc(CCNC(=O)c2cccc(NC(=O)C3=C(C)OCCS3)c2)c1 -0.071%
O=C1CN(Cc2ccccc2)S(=O)(=O)c2ccccc21 5.81%
CCCCc1cc(=O)oc2c(C)c(OCC(=O)N3CCC(C(N)=O)CC3)ccc12 -20.5%
Cc1ccc(N(Cc2cc3ccccc3[nH]c2=O)C(=O)c2cccs2)cc1 0.868%
COc1cc(/C=C2\SC(=O)NC2=O)ccc1OCc1ccc(Cl)nc1 3.5%
Cc1cc2c(c(=O)n1Cc1ccccc1)C1O[C@](CCCCN3C(=O)c4ccccc4C3=O)(Cc3ccccc31)O2 12.4% [at 11.7 µM]
O=C(NCCCO)c1cc2c([nH]c3ccccc32)c(-c2ccc(F)cc2)n1 8.97%

Potency, active:
Cc1ccc(N(Cc2cc(=O)[nH]c3ccccc23)C(=O)CCl)cc1 10 µM
CCN1CC=C2C(C#N)=C(N)C(C#N)(C#N)[C@H](c3ccoc3)[C@H]2C1 17.8 µM
Cc1ccc(C(=O)Nc2nnc(-c3cccs3)s2)cc1C 10 µM
